High-throughput results as filed in PubChem BioAssay.
HT1080-NT tox – kills 2HG-producing HT-1080-NT fibrosarcoma cells | HT-1080-NT fibrosarcoma viability, CellTiter-Glo ATP luminescence, 48 h | 360,000 tested, 1.6% active | AID 686970 | Potency, µM (titrated, usually from 46.1 µM), actives largely listed as cytotoxic;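 note: NT is the 2HG producing partner of a matched IDH1 knockdown line; nearly all actives have a fitted effect of over 55% in size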
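Viability by CellTiter-Glo luminescence after 48 h compound exposure at 37C of HT-1080-NT cells (750/well, RPMI, 5% FBS). % activity scaled between DMSO wells and medium-only wells, then curve-fitted and categorized by curve class.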
DT40 TDP1 no CPT – qHTS for Inhibitors of human tyrosyl-DNA phosphodiesterase 1 (TDP1): qHTS in cells in absence of CPT. DT40 Tdp1-/- hTDP1 cells, no CPT, ATP luminescence, 48 h. Potency, µM (titrated, usually from 46.2 µM), actives largely listed as inhibitors. 420,000 tested, 15% active. AID 686978, 2013; note: nearly all actives have a fitted effect of over 55% in size
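Luminescent ATP content (CellTiter-Glo) served as the growth readout. Knockout chicken DT40 cells expressing human TDP1 were exposed to compounds without camptothecin for a minimum 48 hr at 37 °C.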
DT40 TDP1 CPT – growth inhibition of DT40 Tdp1-/-;hTDP1 cells with camptothecin (screen for TDP1 inhibitors); chicken DT40 Tdp1-/-;hTDP1 cells + 20 nM CPT, ATP luminescence, 48 h; Potency, µM (top dose mostly 46.2 µM), actives largely listed as inhibitors; 420,000 tested, 12% active; AID 686979; note: nearly all actives have a fitted effect of over 55% in size
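Cell growth measured by CellTiter-Glo luminescence after a minimum 48 h, 37 C compound exposure with 20 nM CPT in Tdp1-knockout DT40 cells stably expressing hTDP1, seeded 400/well; qHTS titration format.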
ELG1 repair inh – ELG1-dependent DNA repair inhibition. HEK293T ELG1-luciferase reporter, luminescence, 16 h; DNA damage induced by 5-fluorouridine. Potency, µM (top dose mostly 46.1 µM), hits mostly inhibitors. 330,000 tested, 2.3% active; note: nearly all actives have a fitted effect of over 55% in size
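Overnight (16 hr) co-exposure of 2,000 cells/well to 5-fluorouridine and compound at 37 °C preceded detection. Luciferase was quantified via ONE-Glo luminescence; loss of signal denotes inhibition.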
HT1080 IDH1KD tx – toxicity to HT-1080 IDH1 knockdown cells (counter line); HT-1080 IDH1 knockdown viability, ATP luminescence, 48 h; Potency, µM (doses to about 46.1 µM), hits mostly cytotoxic; 360,000 tested, 2% active; AID 686971
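HT-1080-IDH1KD cells (IDH1 knocked down), 750/well in RPMI with 5% FBS, treated with compound 48 h at 37 degrees C. Viability by CellTiter-Glo luminescence, normalised to DMSO and no-cell wells; concentration-response curves classed.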
IL-1B inflam inh – inflammasome signaling inhibition, IL-1 beta readout | THP-1 LPS/ATP IL-1B secretion, AlphaLISA, 16 h; stronger effect = lower value | activity change, % at 57.5 µM | 360,000 tested, 4.7% active | AID 743279; in the data active = activity change below about -50%; inconclusive = mostly about -30% to -49%
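THP-1 cells pretreated 1 hr with compounds (up to 57.5 uM final), then stimulated with LPS (250 ng/mL final) plus ATP (1.25 mM final); secreted IL-1B measured by AlphaLISA after 16 hr, decreased signal indicating inhibition.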
Hits are given with their value; i = inactive; ? = inconclusive; nt = no result given; [ ] = another dose, or the depositor's remark. Most compounds without a hit are left out; they make up all but 19% or so of the library. Unless noted, calls come from the whole dose curve; as a rule, active = well fitted curve in the direction sought with a large enough effect; inconclusive = small, poorly fitted or top-dose-only effect, or another doubt; inactive = no such curve, though single readings can be large; an effect the other way counts as inactive or inconclusive.

SMILES	HT1080-NT tox	DT40 TDP1 no CPT	DT40 TDP1 CPT	ELG1 repair inh	HT1080 IDH1KD tx	IL-1B inflam inh
CCC(C(=O)NC1CCCCC1)N(Cc1cccs1)C(=O)CCC(=O)Nc1cc(C)on1 (configuration not stated)	i	?	?	?	i	i
O=C(/C=C1\NC2(CCCC2)Cc2ccccc21)C(=O)N/N=C/c1ccc(O)c(O)c1	?	4.61µM	5.8µM	23.1µM	?	?
CC1=C(C(N)=O)S(=O)(=O)c2ccccc21	i	?	?	i	i	i
COc1ccc(/C=C/C(=O)OCC(=O)Nc2cccc(S(=O)(=O)NC3=NCCCCC3)c2)cc1	i	i	i	i	i	-70
CC(=O)c1ccc(NC(=O)Cn2cc(S(=O)(=O)Cc3cccc(Cl)c3)c3ccccc32)cc1	nt	23.1µM	23.1µM	nt	nt	nt
COc1ccc(C2NC(=O)Cc3cc(OC)c(OC)cc32)cc1OC (configuration not stated)	i	i	i	i	i	i
CCOc1cc(/C=C/C(=O)O)ccc1OCCO	i	18µM	13µM	i	i	i
COCCN(C(=O)COC(=O)c1c(C)nn(-c2ccccc2)c1C)c1c(N)n(Cc2ccccc2)c(=O)[nH]c1=O	i	i	i	nt	i	i
COc1ccc(C[C@H]2CN3C(=NC[C@H]3C)N2CCNC(=O)c2ccc(C)c(Br)c2)cc1	i	5.8µM	6.51µM	i	?	?
CC(C)(C)OC(=O)NCCc1onc(-c2cccc([N+](=O)[O-])c2)c1C(=O)O	i	i	i	nt	i	i
Cc1cccc(C2CC(c3ccc(Br)cc3)Nc3nc(N)nn32)c1 (configuration not stated)	i	23µM	21µM	i	i	i
N/C(Cc1ccc(Cl)cc1)=N\OC(=O)c1ccccc1	?	?	?	i	?	i
Cc1ccc(Cn2c(=O)n(C)c(=O)c3sccc32)cc1	i	?	?	i	i	i
CN(C(=O)C1CCCN1S(=O)(=O)c1ccc(Cl)cc1)c1ccccc1 (configuration not stated)	i	i	i	i	i	i
Cc1cc(Br)cn2c(Cc3ccccc3)c(-c3ccc(Cl)cc3)nc12	i	i	i	nt	i	i
CC(C)(C)NC(=O)C(c1ccc(-c2ccccc2)cc1)N(C[C@H]1CC[C@@H]([C@@H]2CC[C@H](CO)O2)O1)C(=O)c1cccc(Cl)c1 (some centres not stated)	i	?	?	?	i	-65.4
CC(C)CC(=O)Nc1ccc2nc(SCC(=O)N3CCCC3)sc2c1	nt	23µM	23µM	nt	nt	nt
CCc1noc(C)c1C(=O)N1CCCC(CCC(=O)NCc2ccc(F)c(F)c2)C1 (configuration not stated)	i	?	?	i	i	i
Cc1cc(C2=CC(=O)C[C@H](c3ccc(F)cc3)C2)ccc1F	i	?	?	nt	i	i
O=C(NC(c1ccc(Cl)cc1)c1cnccn1)C1CCN(CCCOc2ccccc2)CC1 (configuration not stated)	?	20.6µM	23.1µM	nt	?	-58.4
O=C(Cn1ncc2c3ccccc3n(Cc3ccccc3F)c2c1=O)NCc1ccccc1Cl	nt	18µM	21µM	nt	nt	nt
O=C(Cc1ccc(Cl)cc1)Nc1cc(S(=O)(=O)N2CCOCC2)ccc1N1CCCC1	i	?	i	i	i	i
Cc1ccc(CN2CC(C(=O)NNC(=O)c3ccc(F)cc3)CC2=O)cc1 (configuration not stated)	i	i	i	i	i	i
NC(=O)CC(NC(=O)c1ccc(Br)cc1)c1ccc(N2CCN(c3ccccn3)CC2)c([N+](=O)[O-])c1 (configuration not stated)	i	21µM	23µM	?	i	i
COCCn1nnnc1C(c1cc2c(C)cc(C)cc2[nH]c1=O)N1CCCCCC1 (configuration not stated)	i	18µM	23µM	i	?	i
SMILES	HT1080-NT tox	DT40 TDP1 no CPT	DT40 TDP1 CPT	ELG1 repair inh	HT1080 IDH1KD tx	IL-1B inflam inh
COc1cccc(OC)c1C(=O)Oc1ccc2c(c1)O/C(=C\c1ccncc1)C2=O	18.4µM	11.6µM	18.4µM	23.1µM	?	-100.7
O=c1cc(CSc2nnc(NC3CCCCC3)s2)nc2sccn12	i	i	i	i	i	i
COc1ccccc1NC(=O)Cc1nnc(SCC(=O)NC2CCCC2)n1C	i	i	i	i	i	i
COc1ccc(N2CCN(C(=O)COC(=O)COc3cccc(C(F)(F)F)c3)CC2)cc1	i[9.24 µM]	i	i	i	i	i
CN1C(=O)Cc2cc(S(=O)(=O)CCC(=O)Nc3ccccc3)ccc21	nt	i	i	nt	nt	nt
O=C(c1cccs1)c1no[n+]([O-])c1C(=O)c1cccs1	18µM	2.3µM	1.8µM	?	?	-97
O=C(NCc1ccc(F)cc1)c1cc(S(=O)(=O)N2CCCCC2)ccc1Cl	i	i	i	i	i	i
COc1ccccc1CN1CCC2(CC1)CCN(C(=O)c1cccn1C)CC2	nt	?	i	nt	nt	nt
O=C(Cn1ncc2c3ccccc3n(Cc3ccccc3F)c2c1=O)NC1CC1	i	i	i	?	?	i
COc1ccc(N(CC(=O)Nc2ccc(C)cc2C)S(=O)(=O)c2c(C)n[nH]c2C)cc1	i	18µM	i	i	?	i
N#C/C(=C\c1c(Oc2ccc(Br)cc2)nc2ccccn2c1=O)c1nc2ccccc2s1	nt	16µM	i	nt	nt	nt
O=C(C[C@@H]1C/C=C/CC[C@H](Cc2ccc(F)cc2)C(=O)O[C@H](c2ccccc2)CNC1=O)NCCO	i	i	i	i	i	i
O=C(O)/C=C\C(=O)Nc1ccccc1C(=O)N1CCC(O)(c2ccc(Cl)cc2)CC1	i	?	?	nt	i	i
O=C(CCN1C(=O)c2ccccc2S1(=O)=O)NCc1ccccc1	i	i	i	i	i	i
CC(=O)c1cccc(NC(=O)C(Cc2ccccc2)NS(=O)(=O)c2ccc(Br)s2)c1 (configuration not stated)	nt	i	i	nt	nt	nt
CCOc1ccc(CCNC(=O)c2oc3c(c2C)-c2[nH]ncc2CC3)cc1OCC	i	?	?	i	i	i
OC(CON=C1c2ccccc2-c2ccccc21)CN1CCNCC1 (configuration not stated)	21µM	7.3µM	12µM	i	23µM	-88
Cc1ccc(S(=O)(=O)N2C[C@]3(O)C[C@@H]4C(=O)N(c5ccccc5)C(=O)[C@@H]4C[C@]3(OC(=O)NCC3CCCCC3)C2)cc1	i	i	i	nt	i	i
COc1cc(/C=C/C(=O)NC(=O)c2ccccc2O)ccc1O	i	i	i	i	i	i
CCN1CCCC1CNC(=O)c1cc([N+](=O)[O-])c(N(C)C)cc1OC (configuration not stated)	i	i	i	i	i	i
Cn1c(-c2ccc([N+](=O)[O-])cc2)nc2ccccc21	i	i	i	?	i	i
O=C(c1[nH]c(C(F)(F)F)nc1-c1ccccc1)N1CCN(c2ccccn2)CC1	?	?	?	nt	23µM	i
CCOC(=O)c1ccc(NC(=S)N2CCSC2c2c(F)cc(F)cc2F)cc1 (configuration not stated)	i	25.9µM	23.1µM	?	i	i
